HSP90 refold inh = HSP90 inhibitors, primary screen, cell lysate, luminescence. 0.91% of 290,000 active. Heat shock protein HSP 90 (rabbit reticulocyte lysate; luciferase refolding). AID 1789, 2009. Rabbit reticulocyte lysate, luciferase refolding luminescence, 3 h. inhibition, % at 5.6 µM;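 active = inhibition above the screen-wide mean plus 3 SD, computed separately per campaign, cut at about 16% in these data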;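 also: 0% = DMSO wells and 100% = 60 µM geldanamycin wells; inhibitors lower the luminescence because luciferase stays unfolded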
TWEAK Fn14 block = inhibitors of TWEAK-Fn14 signaling, primary screen, luciferase reporter cells, uHTS. TWEAK-stimulated Fn14 reporter cells, luciferase luminescence, 8 h. inhibition, % at 10 µM. 2% of 360,000 active; in the data active = inhibition above about 50%
aDG glyco up = activators of alpha-DG glycosylation, primary screen, uHTS, Pro5-aDG cells, AlphaScreen | activation, % at 10 µM | alpha-DG glycosylation AlphaScreen (IIH6); 0% Pro5, 100% B10-LARGE cell signal | 0.22% of 360,000 active;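 active = activation of at least 8% versus controls, or a plate z-score of at least 8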;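 also: Pro5 are CHO cells carrying HIG-tagged alpha-DG that lacks glycosylation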
EBV LMP1 NFkB = EBV LMP1-driven NF-kappaB luciferase reporter inhibitors, primary screen, cell-based, luminescence, single point | LMP1-induced NF-kappaB luciferase reporter cells | inhibition, % at 12.5 µM | 0.69% of 350,000 active; in the data active = inhibition above about 41%;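 also: 0% = neutral control wells and 100% = reference inhibitor control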
TROY signal inh = inhibitors of TROY-driven NF-kB signaling, primary screen, Q293 LMP1-TROYcd cells, NF-kB luciferase, uHTS; Q293 LMP1-TROYcd NF-kB luciferase reporter, 4 h; AID 1347056, 2019; 0.98% of 360,000 active; inhibition, % at 10 µM;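 active = compounds whose plate-normalised and pattern-corrected inhibition of the luciferase reporter signal at the single screening dose is 50% or more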
LGR2 antag = inhibitors of bursicon-induced LGR2 CRE-luciferase signal, primary screen, cell-based, HEK293, CRE-luciferase reporter, bursicon stimulation; bursicon-stimulated, 4 h; 0.35% of 380,000 active; AID 720647, 2013; Drosophila bursicon receptor LGR2 (rickets); inhibition, % at 9.99 µM;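 active = drop in luminescence signal, shown as inhibition above about 50% in the replicate tests, limit read from the data, passing the limit was not always enough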;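 also: agonist challenge used bursicon conditioned medium at about half maximal strength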
The depositor's hits bear a star; · = no result given. This is a sample that favours compounds with a hit; in the whole collection about 2.6% have one here.

SMILES	HSP90 refold inh	TWEAK Fn14 block	aDG glyco up	EBV LMP1 NFkB	TROY signal inh	LGR2 antag
O=C(N[C@@H](Cc1ccccc1)C(=O)CCl)OCc1ccccc1	·	48.5	0.3	56.4*	0.3	-2.3
COc1ccc(C(=O)Nc2ccc3c(c2)C(=O)c2ccccc2C3=O)cc1OC	1.9	-29.4	1.2	9.8	-45.4	-13.4
CCCOc1ccc(/C=N/Nc2ccccc2[N+](=O)[O-])c(OCCC)c1	-3.6	55.7*	-0.8	3.3	35.3	8.3
COc1ccc(C(CNC(=O)Nc2ccc(Cl)cc2)N2CCN(C)CC2)cc1 (stereo not drawn)	-2.0	-21.3	0.0	2.4	-11.4	-3.5
O=C(c1ccc(F)cc1)N1C[C@@H]2N[C@H](C1)C2c1ccc(-c2ccccc2F)cc1 (stereo partly drawn)	·	·	·	·	·	12.3
Cc1ccc(Nc2cc(C)nn2-c2nc(C)cc(=O)[nH]2)cc1	0.4	108.0*	-0.4	-44.7	83.7*	·
C=CCn1c(SCc2ccc3nonc3c2)nnc1-c1cccs1	-1.8	-10.0	0.7	70.9*	-11.3	·
O=C(CSc1nnc(-c2ccccc2)o1)Nc1ccccc1F	15.1	57.0*	0.1	53.4*	-4.0	24.2
Cc1cccc(C)c1NC(=O)CN1C(=O)S/C(=C\c2cccn2-c2cccc(C(=O)O)c2)C1=O	-0.2	-3.8	0.1	9.5	-17.3	15.7
O=C(Cc1ccccc1)NNC1=NS(=O)(=O)c2ccccc21	-3.7	53.5*	0.2	-7.5	-9.4	21.2
Cc1ccc2cc(CN(Cc3ccco3)S(=O)(=O)c3c(C)ccc4nsnc34)c(=O)[nH]c2c1	5.8	23.2	0.0	-1.4	7.5	·
Cc1ccccc1Cn1nnc(-c2ccc3c(c2)OCO3)n1	-4.4	79.5*	0.1	-35.2	-74.9	·
CCCC(=O)NC(NC(=S)Nc1ccc(N=Nc2ccccc2)cc1)C(Cl)(Cl)Cl (stereo not drawn)	5.9	75.9*	2.5	23.2	15.2	·
C[C@@H]1CN([C@H](C)CO)C(=O)CCCn2nncc2CO[C@@H]1CN(C)Cc1cccc(O)c1	·	·	·	·	·	11.4
COc1ccc(CC(=O)O/N=C(\N)c2ccccn2)cc1	-1.9	8.9	-0.1	-7.7	-18.4	-13.1
COc1cc(NC(=O)c2cccc3c(-c4cccnc4)coc23)cc(OC)c1OC	·	79.8*	-0.2	·	68.4*	85.6*
Oc1ccc(-c2nc3ccccc3s2)c(O)c1	2.6	-38.6	1.6	-25.1	-95.2	-87.4
CCCNC(=O)N(C)C[C@@H]1Oc2ncc(-c3ccc(F)cc3)cc2C(=O)N([C@H](C)CO)C[C@H]1C	·	·	·	·	·	8.1
C(=C\c1cccc2ccccc12)/c1nnc(-c2cccs2)o1	-2.0	-5.1	-0.2	5.1	-15.9	2.3
Cc1noc(C)c1NC(=O)N(C)C[C@@H]1OCCCC[C@H](C)Oc2ccc(NC(=O)c3ccccc3)cc2C(=O)N([C@H](C)CO)C[C@H]1C	·	·	·	·	·	-7.7
CN(Cc1ccccc1)CC(O)COc1ccc(CNCc2ccc(Cl)s2)cc1 (stereo not drawn)	0.5	-6.0	6.2*	-8.0	-7.7	14.0
O=C1C(Cl)=C(Nc2ccc(O)cc2)C(=O)c2ccccc21	6.4	8.7	-0.3	61.4*	64.2*	37.2
C=CCSc1nsc(NC(=O)Nc2ccc(F)cc2)n1	4.1	52.2*	-0.1	32.3	30.7	16.7
COc1ccc(-n2c(Cc3cccn3C)nnc2SCC(=O)Nc2ccc(Cl)cc2)cc1	2.2	50.4*	0.2	-14.4	14.6	-3.8
O=C(C[C@@H]1CC[C@@H](NS(=O)(=O)c2ccc(F)cc2)[C@H](CO)O1)NC1CCC1	·	·	·	·	·	-0.5
SMILES	HSP90 refold inh	TWEAK Fn14 block	aDG glyco up	EBV LMP1 NFkB	TROY signal inh	LGR2 antag
COc1cc(C(=O)NCc2ccccc2)ccc1OC(F)F	-1.9	32.2	0.1	-3.4	5.4	-20.6
CCN1CCN(C(=O)Nc2cccc3ccccc23)CC1	-1.6	7.0	-0.2	-5.4	55.6*	·
Cn1nnnc1Sc1ncnc2scc(-c3ccc(F)cc3)c12	2.0	57.1*	0.2	70.6*	28.6	·
CCCC(=O)Nc1ccc2c(c1)C(=O)N(C)[C@@H]1CC[C@H](CC(=O)NCC(F)(F)F)O[C@@H]1CO2	·	·	·	·	·	-8.6
Cc1ccc(C)c(S(=O)(=O)Nc2ccccc2C(=O)Nc2cc(C)on2)c1	-4.8	28.2	0.2	0.9	32.0	·
CC(=O)c1cccc(-c2ccc3c(c2)C(C)(Cc2ccccc2F)C(=O)N3)c1 (stereo not drawn)	·	57.5*	0.8	·	20.3	23.0
N#Cc1ccc(-c2csc(NNC(=O)c3ccc(Br)cc3)n2)cc1	1.2	-7.8	0.0	54.8*	0.6	7.2
C[C@@H]1CN([C@@H](C)CO)C(=O)c2ccccc2-c2ccccc2CO[C@@H]1CN(C)C(=O)Nc1ccnc(N2CCOCC2)c1	·	·	·	·	·	-23.5
CC(C)C(=O)OCC(=O)NCc1ccccc1Cl	-2.0	-3.1	0.2	4.2	-41.6	-18.1
COc1ccc(C(=O)Nc2ccc3oc(Cc4ccc(Cl)cc4)nc3c2)cc1OC	-2.5	52.0*	0.4	7.6	18.7	7.2
CCOc1cc(/C=C2/SC(=S)N(Cc3ccccc3)C2=O)ccc1O	-1.6	15.7	-0.1	18.7	-16.0	-23.3
O=C(Cn1c(NCCCO)nc2ccccc21)c1ccco1	16.1*	19.5	-0.1	-18.1	-23.3	-3.4
COc1ccc(-c2coc3c(C(=O)NCc4ccc(OC)c(OC)c4)cccc23)c(C)c1	·	63.2*	4.6	·	44.0	7.4
Cn1nnnc1SCSc1nnnn1C	-6.0	5.6	-0.1	11.0	1.6	·
COc1ccc(CNC(=O)C2CC(=O)N(c3ccc(OCC(=O)N4CCCCC4)cc3)C2)cc1 (stereo not drawn)	-4.1	13.2	1.8	3.0	57.9*	·
CCN(CC)S(=O)(=O)c1cccc(NC(=O)CC2CCCC2)c1	-5.8	-6.4	0.4	4.0	-20.4	8.6
Cc1nn(-c2ccccc2)c(C)c1NC(=O)COC(=O)c1ccccc1OC(F)F	-4.2	1.8	0.1	1.5	51.4*	7.9
Cc1cc(C)c(S(=O)(=O)N2CCN(C(=O)c3ccccc3OCc3c(C)noc3C)CC2)c(C)c1	·	-4.2	0.0	45.5*	-2.1	-31.5
C[C@H](CO)N1C[C@H](C)[C@H](CN(C)Cc2ccc(-c3ccccc3)cc2)Oc2c(NC(=O)C3CCOCC3)cccc2C1=O	·	·	·	·	·	-2.2
NC(=O)c1ncn([C@@H]2O[C@H](CO)[C@@H](O)[C@H]2O)n1	4.4	-11.4	0.1	63.2*	0.6	3.8

Assay outcomes (PubChem)
